Source: the supplement of paper PMC3334620
Over roughly 33,000 sequences, “E-score (-0.5 to 0.5)” has its median near -8e-05; the highest 2% begin near 0.23. For the sample, the highest values were picked, then their nearest neighbours and some sequences at random.

target: T1, Nrg2 (UniProt P38082); test: PBM E-score (8-mer binding enrichment) (E-score (-0.5 to 0.5)); higher = stronger / more preferred TF binding; details: protein concentration: 100 nM; construct: GST-full length
T1 sequence: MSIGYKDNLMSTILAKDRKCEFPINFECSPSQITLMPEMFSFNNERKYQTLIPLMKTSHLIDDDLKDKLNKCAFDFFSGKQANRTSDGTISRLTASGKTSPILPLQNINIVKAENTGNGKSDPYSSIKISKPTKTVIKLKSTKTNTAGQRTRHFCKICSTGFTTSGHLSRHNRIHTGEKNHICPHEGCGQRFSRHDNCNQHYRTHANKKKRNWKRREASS
Procedure: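 Universal 'all 10-mer' protein binding microarrays (Agilent AMADID 015681) probed with GST-tagged S. cerevisiae TFs (full-length or DBD) made by in vitro transcription/translation (PURExpress), about 100-200 nM. Bound TF was detected with fluorescent anti-GST. Each ungapped 8-mer (which stands for itself and its reverse complement) is scored by the PBM enrichment score (E-score), a modified Wilcoxon-Mann-Whitney statistic from -0.5 to +0.5, computed with the Universal PBM Analysis Suite. Scale: above 0.35 generally sequence-specific binding.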

| Sequence | PBM E-score |
| --- | --- |
| CCCCAGAA | -0.0495 |
| GATTCGAC | 0.141 |
| AGTTTCAG | -0.0621 |
| AACCCATT | 0.00038 |
| AACATCGG | -0.137 |
| AGTAGTTC | 0.207 |
| ACCGATAC | -0.00076 |
| ATCCCTCA | -0.0503 |
| ACCTATAC | -0.044 |
| AGGACCCG | 0.0935 |
| TAGTATGA | 0.26 |
| CGCGACGA | 0.176 |
| ACCATCGC | 0.139 |
| GCCGAAAA | 0.239 |
| AGGCTAGC | -0.223 |
| CAATCGAA | 0.258 |
| GGCGGGCA | -0.0772 |
| TAATAACA | 0.00017 |
| GCTATTCC | -0.0857 |
| CGGGATGC | -0.163 |
| AACCCCAA | 0.147 |
| CAAACGAA | -0.0374 |

| Sequence | PBM E-score |
| --- | --- |
| ACTCCCCA | -0.0321 |
| ATTAGTTA | 0.268 |
| ACCGATCG | -0.0446 |
| TACTAAAA | 0.0854 |
| CAATATAA | 0.212 |
| AGTTGGCA | 0.1 |
| GGGGTCTA | 0.203 |
| GGCTGCCA | -0.173 |
| AATCGATA | 0.158 |
| CTACAGGC | -0.0785 |
| GGAACGCA | 0.0954 |
| ACTTGGAG | -0.108 |
| GTAATTGA | 0.00642 |
| GCAGGGAA | 0.238 |
| CAAATGAA | -0.0303 |
| AAGCAGTC | -0.135 |
| ATATGACA | 0.244 |
| GTCTTGCA | 0.0101 |
| GATCCGAA | 0.243 |
| GTGTAGTA | -0.0167 |
| AGTCTGAG | -0.319 |
| GATAAGAA | 0.0876 |

| Sequence | PBM E-score |
| --- | --- |
| AATCTCGG | 0.0273 |
| CCGTCCGA | -0.257 |
| CGGTCCAA | -0.224 |
| AAGACAAC | 0.235 |
| ATATTATA | 0.0282 |
| CTGGGGTC | 0.015 |
| AGGGACCA | 0.35 |
| TACATACA | 0.199 |
| CTTAACAC | 0.0347 |
| ATTTCTCA | 0.0394 |
| AGGCCACA | -0.149 |
| ATCCCCAC | 0.247 |
| ACCAGAAC | 0.238 |
| AACCGCGG | 0.182 |
| GCCCCCAA | -0.331 |
| AGCAAAGA | -0.0188 |
| ACCTGACC | -0.197 |
| GCACTAAA | 0.0452 |
| CTAGATGA | -0.0603 |
| ATGATCTA | 0.236 |
| CAGGGGTA | 0.166 |
| AAGATCTT | -0.0257 |

| Sequence | PBM E-score |
| --- | --- |
| CTATGACA | -0.012 |
| CGCCTAGC | -0.315 |
| GCACCCTA | 0.105 |
| CATACCAC | -0.0447 |
| CTATTCGC | 0.0444 |
| CCTTAGTC | -0.119 |
| CGGGTCGC | -0.0689 |
| ATAAACCC | 0.307 |
| GGGGCCCA | 0.117 |
| ACAGAGCT | -0.214 |
| CATTAGTA | 0.112 |
| ATTATTCA | 0.23 |
| CGTGAATA | 0.17 |
| ATAAATCA | 0.0708 |
| GGCGTCGA | 0.148 |
| AATATAAG | 0.258 |
| TACAAATA | 0.0774 |
| ACAAGGAC | -0.0546 |
| ATCAAAAA | 0.237 |
| CACGGGGC | -0.0105 |
| GACCCTAA | 0.237 |
